# Experimental data from the supplement of paper PMC8728848.
# This excerpt belongs to a sample that is enriched for the strongest signals.
# How the values were obtained:
# Test in all cases: glycan array binding signal (z-score within array); higher = stronger binding
# Conditions in all cases: glycan notation: IUPAC condensed, linker removed
# [1] = biological target: Fuc(a1-2)Gal(b1-3)GalNAc(a1-3)[Fuc(a1-2)]Gal(b1-4)GlcNAc
# Procedure, shortened: (§1)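 Arrays were curated from the Consortium for Functional Glycomics database, 3228 in total, and kept only where the protein sequence was available. Binding is expressed as a within-array Z-score. This score was averaged across arrays of the same protein sequence at different concentrations or buffers and across linkers, and negative values can be read as non-binding.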
# [2] = biological target: Fuc(a1-2)Gal(b1-3)GlcNAc
# Procedure, shortened: as §1
# [3] = biological target: Fuc(a1-2)Gal(b1-3)GlcNAc(b1-2)Man(a1-3)[Fuc(a1-2)Gal(b1-3)GlcNAc(b1-2)Man(a1-6)]Man(b1-4)GlcNAc(b1-4)GlcNAc
# Procedure, shortened: as §1
# [4] = biological target: Fuc(a1-2)Gal(b1-3)GlcNAc(b1-3)[Gal(b1-4)GlcNAc(b1-6)]Gal(b1-4)Glc
# Procedure, shortened: as §1
# [5] = biological target: Fuc(a1-2)Gal(b1-3)GlcNAc6S
# Procedure, shortened: as §1
# [6] = biological target: Fuc(a1-2)Gal(b1-4)GlcNAc(b1-2)Man(a1-3)[Fuc(a1-2)Gal(b1-4)GlcNAc(b1-2)Man(a1-6)]Man(b1-4)GlcNAc(b1-4)GlcNAc
# Procedure, shortened: as §1
# [7] = biological target: Fuc(a1-2)[Gal(a1-3)]Gal(b1-3)GlcNAc(b1-3)GalNAc
# Procedure, shortened: as §1
# [8] = biological target: Fuc(a1-2)[Gal(a1-3)]Gal(b1-4)GlcNAc(b1-2)Man(a1-3)[Fuc(a1-2)[Gal(a1-3)]Gal(b1-4)GlcNAc(b1-2)Man(a1-6)]Man(b1-4)GlcNAc(b1-4)GlcNAc
# Procedure, shortened: as §1
# [9] = biological target: Fuc(a1-2)[GalNAc(a1-3)]Gal(b1-4)GlcNAc(b1-6)GalNAc
# Procedure, shortened: as §1
# [10] = biological target: Fuc(a1-3)[Gal(b1-4)]GlcNAc
# Procedure, shortened: as §1
# [11] = biological target: Gal(a1-3)Gal(b1-4)GlcNAc(b1-2)Man
# Procedure, shortened: as §1
# [12] = biological target: Gal(a1-4)Gal(b1-3)GlcNAc(b1-2)Man(a1-3)[Gal(a1-4)Gal(b1-3)GlcNAc(b1-2)Man(a1-6)]Man(b1-4)GlcNAc(b1-4)GlcNAc
# Procedure, shortened: as §1
# [13] = biological target: Gal(a1-4)GlcNAc
# Procedure, shortened: as §1
# [14] = biological target: Gal(b1-3)Gal(b1-4)GlcNAc
# Procedure, shortened: as §1
# [15] = biological target: Gal(b1-3)GlcNAc(b1-3)Gal(b1-4)GlcNAc(b1-2)[Gal(b1-3)GlcNAc(b1-3)Gal(b1-4)GlcNAc(b1-6)]Man(a1-6)[Gal(b1-3)GlcNAc(b1-3)Gal(b1-4)GlcNAc(b1-2)Man(a1-3)]Man(b1-4)GlcNAc(b1-4)[Fuc(a1-6)]GlcNAc
# Procedure, shortened: as §1
# [16] = biological target: Gal(b1-3)[Fuc(a1-4)]GlcNAc(b1-2)Man(a1-3)[Gal(b1-3)[Fuc(a1-4)]GlcNAc(b1-2)Man(a1-6)]Man(b1-4)GlcNAc(b1-4)[Fuc(a1-6)]GlcNAc
# Procedure, shortened: as §1
# [17] = biological target: Gal(b1-4)Glc
# Procedure, shortened: as §1
# [18] = biological target: Gal(b1-4)GlcNAc(b1-3)Gal(b1-3)GalNAc
# Procedure, shortened: as §1
# [19] = biological target: Gal(b1-4)GlcNAc(b1-3)Gal(b1-3)GlcNAc
# Procedure, shortened: as §1
# [20] = biological target: Gal(b1-4)GlcNAc(b1-3)Gal(b1-4)GlcNAc(b1-3)Gal(b1-4)GlcNAc(b1-2)Man(a1-3)[Gal(b1-4)GlcNAc(b1-3)Gal(b1-4)GlcNAc(b1-3)Gal(b1-4)GlcNAc(b1-2)Man(a1-6)]Man(b1-4)GlcNAc(b1-4)[Fuc(a1-6)]GlcNAc
# Procedure, shortened: as §1
# [21] = biological target: Gal(b1-4)GlcNAc(b1-3)Gal(b1-4)GlcNAc(b1-3)Gal(b1-4)GlcNAc(b1-2)[Gal(b1-4)GlcNAc(b1-3)Gal(b1-4)GlcNAc(b1-3)Gal(b1-4)GlcNAc(b1-6)]Man(a1-6)[Gal(b1-4)GlcNAc(b1-3)Gal(b1-4)GlcNAc(b1-3)Gal(b1-4)GlcNAc(b1-2)Man(a1-3)]Man(b1-4)GlcNAc(b1-4)[Fuc(a1-6)]GlcNAc
# Procedure, shortened: as §1
# [22] = biological target: Gal(b1-4)GlcNAc(b1-3)Gal(b1-4)GlcNAc(b1-3)Gal(b1-4)GlcNAc(b1-3)Gal(b1-4)GlcNAc(b1-3)Gal(b1-4)GlcNAc(b1-2)[Gal(b1-4)GlcNAc(b1-3)Gal(b1-4)GlcNAc(b1-3)Gal(b1-4)GlcNAc(b1-3)Gal(b1-4)GlcNAc(b1-3)Gal(b1-4)GlcNAc(b1-6)]Man(a1-6)[Gal(b1-4)GlcNAc(b1-3)Gal(b1-4)GlcNAc(b1-3)Gal(b1-4)GlcNAc(b1-3)Gal(b1-4)GlcNAc(b1-3)Gal(b1-4)GlcNAc(b1-2)Man(a1-3)]Man(b1-4)GlcNAc(b1-4)[Fuc(a1-6)]GlcNAc
# Procedure, shortened: as §1
# [23] = biological target: Gal4S(b1-4)GlcNAc
# Procedure, shortened: as §1
# [24] = biological target: Gal6P(b1-4)GlcNAc
# Procedure, shortened: as §1
# [25] = biological target: Gal6S(b1-3)GlcNAc6S
# Procedure, shortened: as §1
# [26] = biological target: GalNAc(b1-6)GalNAc
# Procedure, shortened: as §1
# [27] = biological target: GalNAc6S(b1-4)GlcNAc
# Procedure, shortened: as §1
binder,measurement,setting,value
Nc3LysM-2 (protein) AHVLQARQSVSCDFATAANTGDTCASFAAAWGITEAAFAKLNPGVSCPGNLIAGSEYCVIGTVSTGAPTTTKAATTSTTPPTTTTTTKATTLSTSTTSVSPTGPSPQMPSITSTCNKFYQVQSGDGCWSIEQAQGVSASDFMAWNKAVDAQCDNLWLGYYVCVGVKGGSSPPPTTTTKPASSSAPTPQMPNTVSNCKKFHKVVSGDGCWAIEQAAGISASDFAKWNPYVDAACDNLWLGYYVCIGV,glycan array binding signal (z-score),[1],-0.746
same,glycan array binding signal (z-score),[2],0.966
same,glycan array binding signal (z-score),[3],-0.335
same,glycan array binding signal (z-score),[4],0.735
same,glycan array binding signal (z-score),[5],-1.29
same,glycan array binding signal (z-score),[6],2.21
same,glycan array binding signal (z-score),[7],-0.745
same,glycan array binding signal (z-score),[8],2.78
same,glycan array binding signal (z-score),[9],-1.2
same,glycan array binding signal (z-score),[10],-0.073
same,glycan array binding signal (z-score),[11],-0.456
same,glycan array binding signal (z-score),[12],-0.185
same,glycan array binding signal (z-score),[13],0.991
same,glycan array binding signal (z-score),[14],-0.043
same,glycan array binding signal (z-score),[15],2.73
same,glycan array binding signal (z-score),[16],0.856
same,glycan array binding signal (z-score),[17],-0.252
same,glycan array binding signal (z-score),[18],-1.18
same,glycan array binding signal (z-score),[19],0.13
same,glycan array binding signal (z-score),[20],2.69
same,glycan array binding signal (z-score),[21],5.8
same,glycan array binding signal (z-score),[22],2.29
same,glycan array binding signal (z-score),[23],-1.15
same,glycan array binding signal (z-score),[24],-0.044
same,glycan array binding signal (z-score),[25],-1.34
same,glycan array binding signal (z-score),[26],0.877
same,glycan array binding signal (z-score),[27],0.893
